# Screening data: PubChem, University of Kansas High Throughput Screening Laboratory
# An excerpt weighted towards active compounds, which were near 3.6% of everything screened.
# mHTT CaM bind: disrupts binding of mutant huntingtin to calmodulin | P42858 | inhibition, % at 15 µM | AlphaScreen His-mHTT/GST-CaM binding, luminescence | actives 3.6% (n = 190,000)
# Target sequence (P42858 whole entry, looked up, change not shown): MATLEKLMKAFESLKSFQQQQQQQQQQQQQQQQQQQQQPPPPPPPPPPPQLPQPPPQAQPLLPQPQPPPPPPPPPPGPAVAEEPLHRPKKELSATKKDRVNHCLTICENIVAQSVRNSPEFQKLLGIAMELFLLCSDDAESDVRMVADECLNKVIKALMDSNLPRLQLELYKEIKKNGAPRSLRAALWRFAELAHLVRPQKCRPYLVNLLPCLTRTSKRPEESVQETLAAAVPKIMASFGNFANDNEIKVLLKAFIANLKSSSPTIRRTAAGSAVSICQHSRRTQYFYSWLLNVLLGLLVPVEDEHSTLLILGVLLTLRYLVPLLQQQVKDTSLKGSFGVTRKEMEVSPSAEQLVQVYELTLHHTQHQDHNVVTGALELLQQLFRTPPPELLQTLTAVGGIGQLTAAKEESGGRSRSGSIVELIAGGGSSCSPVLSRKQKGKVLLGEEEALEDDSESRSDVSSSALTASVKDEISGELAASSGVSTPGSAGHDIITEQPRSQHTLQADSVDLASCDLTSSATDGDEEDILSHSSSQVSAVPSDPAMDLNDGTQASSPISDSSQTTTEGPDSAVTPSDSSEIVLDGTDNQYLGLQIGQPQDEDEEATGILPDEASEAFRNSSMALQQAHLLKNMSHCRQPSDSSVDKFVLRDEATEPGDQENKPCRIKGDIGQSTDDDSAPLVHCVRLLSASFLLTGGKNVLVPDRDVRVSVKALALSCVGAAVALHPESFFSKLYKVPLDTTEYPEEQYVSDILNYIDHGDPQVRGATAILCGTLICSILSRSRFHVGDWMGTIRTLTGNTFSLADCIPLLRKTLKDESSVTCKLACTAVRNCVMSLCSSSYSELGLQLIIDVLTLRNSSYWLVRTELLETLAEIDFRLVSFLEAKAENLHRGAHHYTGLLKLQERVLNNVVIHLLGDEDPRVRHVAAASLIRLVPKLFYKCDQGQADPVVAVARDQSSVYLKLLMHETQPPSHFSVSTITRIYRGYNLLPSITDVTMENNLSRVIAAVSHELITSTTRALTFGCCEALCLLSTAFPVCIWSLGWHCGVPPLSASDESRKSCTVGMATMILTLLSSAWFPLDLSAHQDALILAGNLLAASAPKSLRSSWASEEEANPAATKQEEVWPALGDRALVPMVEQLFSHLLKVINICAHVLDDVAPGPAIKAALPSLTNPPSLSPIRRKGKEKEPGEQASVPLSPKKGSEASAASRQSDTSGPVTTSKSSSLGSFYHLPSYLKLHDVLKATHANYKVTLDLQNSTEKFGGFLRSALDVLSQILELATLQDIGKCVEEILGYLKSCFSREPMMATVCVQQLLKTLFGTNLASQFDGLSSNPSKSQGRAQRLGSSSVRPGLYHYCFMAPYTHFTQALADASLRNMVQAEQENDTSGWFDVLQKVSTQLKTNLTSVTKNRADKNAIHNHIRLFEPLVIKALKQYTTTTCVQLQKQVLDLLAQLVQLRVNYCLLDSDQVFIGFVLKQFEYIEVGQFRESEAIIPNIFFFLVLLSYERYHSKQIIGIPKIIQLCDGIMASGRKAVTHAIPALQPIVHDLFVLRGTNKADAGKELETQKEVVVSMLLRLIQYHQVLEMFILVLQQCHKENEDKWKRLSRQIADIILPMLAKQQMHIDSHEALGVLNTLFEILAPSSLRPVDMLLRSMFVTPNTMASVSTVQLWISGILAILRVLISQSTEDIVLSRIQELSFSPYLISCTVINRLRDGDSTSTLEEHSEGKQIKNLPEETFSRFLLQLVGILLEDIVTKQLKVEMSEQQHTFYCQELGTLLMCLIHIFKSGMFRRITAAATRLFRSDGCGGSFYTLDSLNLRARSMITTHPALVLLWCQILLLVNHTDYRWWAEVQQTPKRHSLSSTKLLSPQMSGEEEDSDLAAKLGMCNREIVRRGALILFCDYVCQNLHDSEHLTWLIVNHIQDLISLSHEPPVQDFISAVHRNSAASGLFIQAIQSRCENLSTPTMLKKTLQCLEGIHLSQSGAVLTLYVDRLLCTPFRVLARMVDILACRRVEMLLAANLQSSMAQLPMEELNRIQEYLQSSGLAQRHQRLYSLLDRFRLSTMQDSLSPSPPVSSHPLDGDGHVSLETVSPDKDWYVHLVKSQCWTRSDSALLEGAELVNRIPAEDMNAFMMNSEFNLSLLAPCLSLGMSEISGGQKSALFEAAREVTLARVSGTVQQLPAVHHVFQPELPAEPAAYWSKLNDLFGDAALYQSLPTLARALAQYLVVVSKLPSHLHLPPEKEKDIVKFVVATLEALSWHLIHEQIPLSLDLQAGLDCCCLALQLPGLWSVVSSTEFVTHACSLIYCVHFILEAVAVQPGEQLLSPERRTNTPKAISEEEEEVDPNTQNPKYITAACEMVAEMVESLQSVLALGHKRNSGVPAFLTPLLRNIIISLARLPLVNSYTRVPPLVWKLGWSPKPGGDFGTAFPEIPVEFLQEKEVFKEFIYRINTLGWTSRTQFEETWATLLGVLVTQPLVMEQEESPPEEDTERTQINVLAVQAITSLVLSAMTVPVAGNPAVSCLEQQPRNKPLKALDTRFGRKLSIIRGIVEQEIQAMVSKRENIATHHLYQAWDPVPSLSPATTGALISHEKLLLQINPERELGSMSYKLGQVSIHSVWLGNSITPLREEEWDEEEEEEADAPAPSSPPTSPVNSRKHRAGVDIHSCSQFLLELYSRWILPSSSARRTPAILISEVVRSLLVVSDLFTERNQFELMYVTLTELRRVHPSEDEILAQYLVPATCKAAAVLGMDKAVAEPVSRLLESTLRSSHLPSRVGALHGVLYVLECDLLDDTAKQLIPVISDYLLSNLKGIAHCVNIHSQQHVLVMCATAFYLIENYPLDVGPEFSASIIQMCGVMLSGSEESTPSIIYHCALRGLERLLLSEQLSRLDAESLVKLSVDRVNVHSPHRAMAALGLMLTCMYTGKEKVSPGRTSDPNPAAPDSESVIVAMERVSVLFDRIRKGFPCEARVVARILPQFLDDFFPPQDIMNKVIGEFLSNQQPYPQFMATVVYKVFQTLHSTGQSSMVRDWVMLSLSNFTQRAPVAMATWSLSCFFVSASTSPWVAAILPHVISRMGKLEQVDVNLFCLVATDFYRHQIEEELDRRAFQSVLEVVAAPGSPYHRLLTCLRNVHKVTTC
# Pf apPOL block: Pf-apPOL DNA polymerase inhibition; Recombinant Pf-apPOL, molecular beacon fluorescence, 1.5 h; inhibition, % at 10 µM; actives 0.25% (n = 210,000)
# Numbers stand for hits; – = inactive; · = no result shown; + = active, no number; ! = not active in a repeat. Cut-off read from the data, not from the text of the source: active = inhibition above about 50%; inactive = the rest.
SMILES,mHTT CaM bind,Pf apPOL block
CC(C)(C)N=C1Nc2ccccc2NC12CCCN(C(=O)Cc1cccs1)C2 (stereo not given),64,–
Cc1ccc(-c2csc3c(=O)n(CC(=O)Nc4ccccc4F)cnc23)cc1,–,–
COc1ccc(N(CC(=O)N2CCC(Cc3ccccc3)CC2)S(C)(=O)=O)cc1,–,–
CSc1ccccc1C(=O)N1CCC(Cn2nc(C)cc2C)CC1,–,–
COc1ccc(N=c2scc(-c3ccc4c(c3)OCCO4)n2CCO)cc1,53,–
COc1ccc(C(=O)Nc2ccc3oc(-c4cccnc4)nc3c2)cc1[N+](=O)[O-],–,–
O=C(Nc1nc(-c2ccccn2)cs1)c1ccc(Br)s1,100,–
Cc1ccc(CSc2nc3[nH]ncc3c(=O)n2-c2ccc(C)cc2)cc1,–,81
CCc1ccccc1N(CC(=O)Nc1ccc(F)cc1F)S(=O)(=O)c1ccccc1,81.2,–
CC1(C)COCN1S(=O)(=O)c1ccc(C(=O)Nc2nnc(-c3ccccc3Cl)o2)cc1,–,–
CC(C)C1C(=O)N(Cc2cn(CCC3OCCO3)nn2)CCS(=O)(=O)N1Cc1ccc(-c2ccccc2)cc1 (stereo not given),–,–
O=C(NCc1ccccc1)C1CCN(c2cncnc2N2CCCC2)CC1,–,–
O=C1OC2CC1N(C(=O)c1ccccc1Br)C2 (stereo not given),–,–
Cc1cc(O)c(C(C)(C)C)cc1Sc1cc(C(C)(C)C)c(O)cc1C,100,·
CN1CCN(C2=NC(=O)/C(=C/c3ccccc3)S2)CC1,–,–
O=C(c1ccc(F)cc1)N1CCCC2(CC(c3cccnc3)=CO2)C1 (stereo not given),–,–
Cc1ccccc1NC(=O)N1CCC2(CC1)Nc1ccccc1-n1cccc12,–,–
O=C(NCc1ccco1)N1CCCCC1,–,–
CCN(CC)Cc1c(O)ccc2c1OC(=Cc1cccc(Cl)c1)C2=O,53.3,–
CCc1nc(C2CCCN(C(=O)CCc3c[nH]c4ccccc34)C2)n[nH]1 (stereo not given),–,–
O=C(Nc1cc(F)ccc1F)N1CCC2(CC1)Nc1cc(F)ccc1-n1cccc12,59,–
Cc1cc(C(=O)Nc2nnc(-c3cccs3)o2)no1,–,–
O=C(CSc1nnnn1-c1ccccc1)Nc1ccc(F)c(F)c1,–,–
Nc1sc(SCC(=O)NCc2ccc(F)cc2)nc1-c1ccccc1,91.3,–
CCC/C=C/c1ccc(CN2C(C)C(=O)N(Cc3cn(CCOCOC)nn3)CCS2(=O)=O)cc1 (stereo not given),–,–
SMILES,mHTT CaM bind,Pf apPOL block
COc1cc(C(CCN2CCCC2)c2c(OC)cc(OC)c3c2OC(=O)CC3c2ccc(N(C)C)cc2)cc(OC)c1OC (stereo not given),75.0,–
CC(C)C(=O)N1CCc2cc(C(=O)N(C)C)ccc21,–,–
Cc1c(Cl)cccc1NC(=O)N1CC2CCCN2c2ccccc21 (stereo not given),76.8,–
COc1ccc(CN(CCC(c2ccc3c(c2)OCO3)c2ccccc2OC)C(C)=O)cc1OC (stereo not given),68,–
Cc1ccc(CN2CCCC2c2c(C)noc2C)cc1C (stereo not given),–,–
O=C(O)/C=C/c1cccc(N=Cc2ccc(N3CCOCC3)cc2)c1,–,–
CC(C)CN1CCn2cc(C(=O)N3CCN(c4cccc(Cl)c4)CC3)nc2C1,85.8,–
COc1ccc(C(=O)N2CCC(n3c(-c4ccoc4)nc4cccnc43)C2)cc1F (stereo not given),63,–
N#Cc1c(-n2cccc2/C=N/O)sc2c1CCCC2,–,–
Cc1ccc(-n2c(SCc3cccc([N+](=O)[O-])c3)nc3[nH]ncc3c2=O)cc1Cl,58,–
CCCNC(=O)c1nnn(-c2ccccc2Cl)c1-c1ccncc1,–,–
Cc1ccc(CN(CC(=O)NCc2ccncc2)S(=O)(=O)c2ccc(C)cc2)cc1,–,–
COc1cc(OC)c2c(c1C(CCN1CCOCC1)c1ccc(N(C)C)cc1)OC(=O)CC2c1ccc(N(C)C)cc1 (stereo not given),99.8,–
O=C(C1CCCC1)N1CCc2ccc(NS(=O)(=O)c3ccc4c(c3)OCCO4)cc21,–,–
CC(=O)Nc1ccc(-c2noc(C3CCN(C(=O)Cc4ccccc4F)CC3)n2)cc1,–,–
O=C(NCc1ccccc1)N1CCC(n2c(-c3ccoc3)nc3cccnc32)C1 (stereo not given),–,–
O=C(Oc1ccc2c(c1)OC(=Cc1ccccc1Br)C2=O)c1ccco1,50,–
COc1cccc(C2CN(C(=O)c3ccccc3)CC2C(=O)NC(C)C)c1 (stereo not given),–,–
O=C(O)CNC(=O)/C(=C\c1ccc2c(c1)OCO2)NC(=O)c1ccccc1Cl,–,–
O=C1C(=O)N(CCN2CCCCC2)c2ccccc21,–,–
Cc1ccc2c(c1)NC(c1ccc([N+](=O)[O-])cc1)C1CC=CC21 (stereo not given),–,–
COc1ccc(C2CC(=O)Oc3c(C(CCN4CCN(c5ccccc5)CC4)c4ccc(N(C)C)cc4)c(OC)cc(OC)c32)cc1 (stereo not given),72.8,–
O=[N+]([O-])c1ccc(CSc2nnnn2-c2ccc(Cl)cc2)cc1,–,–
O=C(Nc1c(C(=O)Nc2ccccc2)cnn1-c1ccccc1)c1ccccc1,–,–
CCC(=O)N(CCC1(C(C)C)CCOC(C)(C)C1)Cc1ccc(OC)cc1 (stereo not given),–,–
SMILES,mHTT CaM bind,Pf apPOL block
CCOC(=O)Cc1csc(NC(=O)c2ncccn2)n1,83.6,–
O=[N+]([O-])c1ccc2c(c1)C1C=CCC1C(c1ccc(F)cc1)N2 (stereo not given),–,–
CCSC1=C(C#N)C(c2ccc(Cl)cc2Cl)CC(=O)N1 (stereo not given),–,–
Clc1cc2c(cc1/C=N/Nc1nc3ccccc3[nH]1)OCO2,+,·
CC(C)CC(=O)NCc1nc(-c2cccc(Cl)c2)no1,–,–
CC(C)C1C(=O)N(Cc2cn(Cc3ccco3)nn2)CCS(=O)(=O)N1Cc1ccc(-c2ccncc2)cc1 (stereo not given),–,–
O=C(c1cc2ccccc2[nH]1)N1CCC(c2noc(-c3ccccc3)n2)CC1,–,–
O=C(NC1CCCC1)c1ccccc1N(Cc1ccccc1)S(=O)(=O)c1ccccc1,–,–
Cc1ccc(N2C(=O)C(C)SC23C(=O)Nc2ccccc23)cc1 (stereo not given),–,–
CCCc1nc2cccnc2n1C1CCN(C(=O)CCc2ccc(OC)cc2)C1 (stereo not given),–,–
Cc1nc2nc(SCC(=O)NCc3ccccc3)nn2c(C)c1Cc1ccccc1,–,–
COc1ccc(-c2cc3n(n2)CCCN(Cc2ccoc2)C3)cc1,–,–
CCOC(=O)N1CCN(c2nc(Nc3ccc(OC)cc3)c3nccnc3n2)CC1,–,–
Clc1cccc(Cl)c1SCc1ccc(-c2ncns2)cc1,·,–
CN(CC(=O)N1CCCCCC1)S(=O)(=O)c1ccc(Cl)cc1,–,–
N#Cc1c([N+](=O)[O-])cc([N+](=O)[O-])cc1S(=O)(=O)Cc1ccccc1,79,–
CC1=C(C(=O)Nc2ccccc2)C(c2cccnc2)n2nnnc2N1 (stereo not given),–,–
O=C1OC(Nc2ccc(Cl)cc2)c2ccccc21 (stereo not given),–,–
O=C(Nc1cc(-c2ccco2)nn1-c1cc(C(F)(F)F)cc(C(F)(F)F)c1)C1CCC1,·,91
CC(NC(=O)c1cnn2c(-c3ccccc3)ccnc12)c1ccccc1 (stereo not given),–,–
COc1cccc(C(Nc2ccccn2)c2ccc3ccc(C)nc3c2O)c1OC (stereo not given),69,–
CC(O)c1nc2ccccc2n1CCc1ccccc1 (stereo not given),–,–
CNc1cc(Nc2cccc(C)c2)c2c3c(onc13)-c1ccccc1C2=O,89.0,–
CCCCC[C@H](C)N1C[C@H](COCc2ccccc2)Oc2cc(N3CCC[C@@H]3COC)ccc2S1(=O)=O,–,–
